Assay results published in the supplement of paper PMC10849652.
Targets with a hit are over-represented here; the source holds about 7,900 in all. About 0.6% of all pairs of compound and target were hits.

Legend:
Assay in all cases: log2 fold change, soluble protein after heating vs DMSO (PISA); higher = thermal stabilisation; K562 cells, 10 uM, 30 min; active = over 0.2 and 3.5 SD of the protein, either way, in both replicates (recomputed)
[1] = compound: CC1=C(C=C(C=C1)NC(=O)C2=CC(=CC=C2)C(C)(C)C#N)NC3=CC4=C(C=C3)N=CN(C4=O)C
Summary of the method: (§1)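 For each measurement, 10 μM compound was applied for 30 min to K562 cells at 2×10^6 cells/mL. Aliquots were heated for 3 min across 48°C-58°C, pooled, and extracted in PBS with 0.5% NP-40 at 4°C; the supernatant after 21,000xg for 90 min was soluble protein. This was quantified by TMTpro 16plex LC-MS/MS with channel sums equalised, and thermal stability was reported relative to control samples from duplicates, on a log2 fold-change scale.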

[2] = compound: CC1=C(C=C(C=C1)NC(=O)C2=CC(=CC=C2)N(C)C)NC(=O)C3=CC=C(C=C3)O
Summary of the method: as §1

[3] = compound: CC1=CC=C(C=C1)SC2=C3C=C(SC3=CN=C2)C(=O)N
Summary of the method: as §1

[4] = compound: CC1=NC(=CC=C1)C2=C(N=C(N2)C(C)(C)C)C3=CC4=NC=CN=C4C=C3
Summary of the method: as §1

vemurafenib = compound: CCCS(=O)(=O)Nc1ccc(F)c(C(=O)c2c[nH]c3ncc(-c4ccc(Cl)cc4)cc23)c1F [vemurafenib]
Summary of the method: as §1

[5] = compound: CCCS(=O)(=O)Nc1ccc(F)c(C(=O)c2c[nH]c3ncc(Cl)cc23)c1F
Summary of the method: as §1

[6] = compound: CCCc1cc(C)[nH]c(=O)c1CNC(=O)c1cc(-c2ccnc(N3CCN(C)CC3)c2)cc2c1cnn2C(C)C
Summary of the method: as §1

givinostat = compound: CCN(CC)Cc1ccc2cc(COC(=O)Nc3ccc(C(=O)NO)cc3)ccc2c1 [givinostat]
Summary of the method: as §1

barasertib = compound: CCN(CCCOc1ccc2c(Nc3cc(CC(=O)Nc4cccc(F)c4)[nH]n3)ncnc2c1)CCOP(=O)(O)O [barasertib]
Summary of the method: as §1

Nexturastat A = compound: CCCCN(Cc1ccc(C(=O)NO)cc1)C(=O)Nc1ccccc1 [Nexturastat A]
Summary of the method: as §1

Measured: log2 fold change

SRCAP (UniProt Q6ZRS2)
Sequence of UniProt Q6ZRS2 (Q6ZRS2 whole entry, looked up): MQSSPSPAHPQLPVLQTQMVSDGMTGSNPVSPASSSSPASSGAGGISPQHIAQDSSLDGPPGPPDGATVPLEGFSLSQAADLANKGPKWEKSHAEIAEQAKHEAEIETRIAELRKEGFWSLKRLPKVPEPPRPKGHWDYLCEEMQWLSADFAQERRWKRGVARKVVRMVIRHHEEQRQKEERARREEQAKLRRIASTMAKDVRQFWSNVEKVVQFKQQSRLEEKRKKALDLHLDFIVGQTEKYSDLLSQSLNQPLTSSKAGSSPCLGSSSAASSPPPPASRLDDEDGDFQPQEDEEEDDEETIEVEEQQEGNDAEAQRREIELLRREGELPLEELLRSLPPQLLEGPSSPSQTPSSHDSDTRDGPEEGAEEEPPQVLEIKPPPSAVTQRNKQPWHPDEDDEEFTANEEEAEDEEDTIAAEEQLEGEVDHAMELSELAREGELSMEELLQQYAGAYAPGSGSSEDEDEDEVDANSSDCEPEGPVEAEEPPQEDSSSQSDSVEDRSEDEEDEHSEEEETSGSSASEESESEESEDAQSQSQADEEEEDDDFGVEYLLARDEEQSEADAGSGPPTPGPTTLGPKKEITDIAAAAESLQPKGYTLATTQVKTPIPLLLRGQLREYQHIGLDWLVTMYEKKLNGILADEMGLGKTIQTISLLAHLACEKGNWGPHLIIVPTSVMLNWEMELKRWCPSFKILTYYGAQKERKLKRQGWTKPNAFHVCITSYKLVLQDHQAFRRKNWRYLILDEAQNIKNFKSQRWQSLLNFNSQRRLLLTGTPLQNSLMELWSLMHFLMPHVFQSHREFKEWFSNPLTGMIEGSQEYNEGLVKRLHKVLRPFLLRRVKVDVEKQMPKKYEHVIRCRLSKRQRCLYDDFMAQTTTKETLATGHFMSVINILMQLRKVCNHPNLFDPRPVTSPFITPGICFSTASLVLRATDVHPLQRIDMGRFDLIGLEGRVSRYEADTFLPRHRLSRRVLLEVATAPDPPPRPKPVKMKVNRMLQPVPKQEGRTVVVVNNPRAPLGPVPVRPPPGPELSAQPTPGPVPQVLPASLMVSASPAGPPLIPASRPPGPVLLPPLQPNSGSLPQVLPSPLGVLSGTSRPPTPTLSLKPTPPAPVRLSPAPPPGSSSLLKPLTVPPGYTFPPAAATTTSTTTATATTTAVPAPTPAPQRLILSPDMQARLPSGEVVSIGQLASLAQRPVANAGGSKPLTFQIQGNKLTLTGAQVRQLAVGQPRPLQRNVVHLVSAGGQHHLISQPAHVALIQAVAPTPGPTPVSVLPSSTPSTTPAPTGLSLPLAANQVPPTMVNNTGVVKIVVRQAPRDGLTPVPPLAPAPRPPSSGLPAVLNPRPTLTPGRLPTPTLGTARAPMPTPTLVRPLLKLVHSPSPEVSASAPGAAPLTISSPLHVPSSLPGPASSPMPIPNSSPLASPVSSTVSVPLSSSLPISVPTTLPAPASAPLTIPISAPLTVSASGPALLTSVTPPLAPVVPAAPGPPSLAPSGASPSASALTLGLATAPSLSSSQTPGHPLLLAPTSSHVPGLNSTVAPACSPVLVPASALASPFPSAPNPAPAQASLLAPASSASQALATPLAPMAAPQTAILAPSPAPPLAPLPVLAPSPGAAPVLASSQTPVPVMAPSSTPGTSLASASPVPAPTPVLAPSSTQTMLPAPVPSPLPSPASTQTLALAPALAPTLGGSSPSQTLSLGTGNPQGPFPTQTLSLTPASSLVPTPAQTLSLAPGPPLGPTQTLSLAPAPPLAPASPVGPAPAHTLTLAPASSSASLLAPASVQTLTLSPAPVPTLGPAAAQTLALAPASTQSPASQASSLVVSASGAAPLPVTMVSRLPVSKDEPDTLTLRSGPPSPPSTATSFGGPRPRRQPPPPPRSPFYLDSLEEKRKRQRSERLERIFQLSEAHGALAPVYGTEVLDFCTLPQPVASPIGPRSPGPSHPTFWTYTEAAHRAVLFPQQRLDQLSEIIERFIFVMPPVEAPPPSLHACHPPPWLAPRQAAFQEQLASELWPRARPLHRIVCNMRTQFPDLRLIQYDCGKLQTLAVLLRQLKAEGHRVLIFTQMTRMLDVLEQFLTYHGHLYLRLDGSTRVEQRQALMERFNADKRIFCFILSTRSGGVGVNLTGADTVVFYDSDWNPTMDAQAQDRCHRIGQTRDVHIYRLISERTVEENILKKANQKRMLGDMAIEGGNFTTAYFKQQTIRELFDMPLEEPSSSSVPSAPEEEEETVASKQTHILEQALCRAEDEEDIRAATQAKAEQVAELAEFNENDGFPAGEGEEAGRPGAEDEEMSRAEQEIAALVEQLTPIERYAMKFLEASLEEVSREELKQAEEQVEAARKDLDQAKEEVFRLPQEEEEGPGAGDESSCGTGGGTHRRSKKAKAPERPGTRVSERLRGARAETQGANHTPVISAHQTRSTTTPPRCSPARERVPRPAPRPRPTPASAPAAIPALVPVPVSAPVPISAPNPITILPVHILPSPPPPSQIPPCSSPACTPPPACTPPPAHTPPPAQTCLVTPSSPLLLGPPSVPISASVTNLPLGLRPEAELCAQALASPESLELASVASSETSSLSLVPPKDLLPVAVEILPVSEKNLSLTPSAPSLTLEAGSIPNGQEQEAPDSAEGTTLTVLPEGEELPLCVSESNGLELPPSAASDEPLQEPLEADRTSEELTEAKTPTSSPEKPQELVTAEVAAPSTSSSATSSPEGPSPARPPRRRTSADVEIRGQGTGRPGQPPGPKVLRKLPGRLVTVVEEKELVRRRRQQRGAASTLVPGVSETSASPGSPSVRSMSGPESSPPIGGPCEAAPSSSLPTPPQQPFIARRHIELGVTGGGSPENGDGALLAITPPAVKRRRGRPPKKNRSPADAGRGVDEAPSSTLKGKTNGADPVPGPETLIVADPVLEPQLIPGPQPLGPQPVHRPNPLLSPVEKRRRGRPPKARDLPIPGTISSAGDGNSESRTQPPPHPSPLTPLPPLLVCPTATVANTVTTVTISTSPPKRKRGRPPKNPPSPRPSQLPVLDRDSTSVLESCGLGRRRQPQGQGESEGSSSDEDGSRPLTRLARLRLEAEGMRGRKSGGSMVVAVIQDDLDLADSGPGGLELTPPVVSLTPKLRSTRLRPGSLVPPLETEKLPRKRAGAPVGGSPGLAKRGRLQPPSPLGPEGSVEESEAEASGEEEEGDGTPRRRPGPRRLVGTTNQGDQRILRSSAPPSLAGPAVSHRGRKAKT
inactive: [1] -0.177 | [2] -0.286 | [3] 0.058 | [4] 0.036 | vemurafenib 0.278 | [5] 0.082 | [6] -0.02 | givinostat -0.041 | barasertib 0.026

SSBP4 (UniProt Q9BWG4)
inactive: [1] 0.056 | [2] -0.017 | [3] -0.133 | [4] 0.003 | [5] 0.021 | [6] -0.036 | givinostat -0.042 | barasertib 0.053

SUPT5H (UniProt O00267)
inactive: [1] 0.004 | [2] -0.054 | [3] 0.006 | [4] 0.013 | Nexturastat A -0.067 | vemurafenib 0.008 | [5] 0.068 | [6] -0.028 | givinostat 0.035 | barasertib 0.04

TIMM10B (UniProt Q9Y5J6)
Sequence of UniProt Q9Y5J6 (Q9Y5J6 whole entry, looked up): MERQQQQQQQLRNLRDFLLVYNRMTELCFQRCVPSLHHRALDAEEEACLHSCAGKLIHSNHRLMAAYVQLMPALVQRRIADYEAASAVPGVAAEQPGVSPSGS
inactive: [1] -0.053 | [2] -0.075 | [3] 0.018 | Nexturastat A -0.05 | vemurafenib 0.073 | [5] -0.077 | [6] -0.057 | givinostat 0.061 | barasertib 0.067

SRXN1 (UniProt Q9BYN0)
Sequence of UniProt Q9BYN0 (Q9BYN0 whole entry, looked up): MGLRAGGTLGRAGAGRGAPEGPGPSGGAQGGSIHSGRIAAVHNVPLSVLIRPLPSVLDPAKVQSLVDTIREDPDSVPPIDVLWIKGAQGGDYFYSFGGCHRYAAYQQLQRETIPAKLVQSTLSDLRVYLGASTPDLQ
inactive: [1] -0.149 | [2] 0.01 | [3] 0.04 | [4] 0.089 | Nexturastat A -0.036 | vemurafenib 0.142 | [5] 0.017 | [6] -0.027 | barasertib 0.012

TGFBR1 isoform 2 (UniProt P36897)
inactive: [1] -0.112 | [2] 0.023 | [3] -0.058 | Nexturastat A 0.038 | vemurafenib 0.044 | [5] 0.028 | [6] -0.062 | givinostat 0.07 | barasertib -0.028

SORT1 (UniProt Q99523)
inactive: [1] -0.042 | [2] 0.013 | [3] -0.006 | [4] -0.012 | Nexturastat A -0.038 | vemurafenib -0.003 | [5] -0.008 | [6] -0.072 | givinostat -0.003 | barasertib 0.015

TERF2IP (UniProt Q9NYB0)
Sequence of UniProt Q9NYB0 (Q9NYB0 whole entry, looked up): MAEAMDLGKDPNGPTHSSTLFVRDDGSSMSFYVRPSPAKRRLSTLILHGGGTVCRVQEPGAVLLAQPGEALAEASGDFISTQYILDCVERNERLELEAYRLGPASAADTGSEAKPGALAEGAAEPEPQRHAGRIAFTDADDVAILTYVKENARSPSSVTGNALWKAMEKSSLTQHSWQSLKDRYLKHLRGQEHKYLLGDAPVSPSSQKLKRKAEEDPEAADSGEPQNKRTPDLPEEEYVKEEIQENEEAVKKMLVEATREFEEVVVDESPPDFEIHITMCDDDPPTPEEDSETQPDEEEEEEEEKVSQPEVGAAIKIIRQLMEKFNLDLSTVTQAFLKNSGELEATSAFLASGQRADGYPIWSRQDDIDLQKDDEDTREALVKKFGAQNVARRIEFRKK
inactive: [1] -0.023 | [2] -0.012 | [3] 0.02 | [4] 0.013 | Nexturastat A 0.057 | vemurafenib 0.184 | [5] 0.001 | [6] -0.017 | givinostat -0.009 | barasertib 0.021

SNRNP40 (UniProt Q96DI7)
inactive: [1] 0.01 | [2] 0.001 | [3] -0.06 | [4] -0.023 | Nexturastat A 0 | vemurafenib -0.027 | [5] -0.046 | [6] -0.037 | givinostat -0.035 | barasertib -0.04

TANGO6 (UniProt Q9C0B7)
inactive: [1] 0.069 | [2] -0.006 | [3] 0.039 | [4] 0.031 | Nexturastat A -0.051 | [5] 0.068 | [6] -0.052 | givinostat 0.131 | barasertib 0.048

STK38 (UniProt Q15208)
inactive: [1] 0.099 | [2] -0.054 | [3] 0.013 | [4] 0.004 | Nexturastat A -0.062 | vemurafenib 0.091 | [5] 0.12 | [6] 0.049 | givinostat 0.048 | barasertib 0.022

SOAT1 (UniProt P35610)
Sequence of UniProt P35610 (P35610 whole entry, looked up): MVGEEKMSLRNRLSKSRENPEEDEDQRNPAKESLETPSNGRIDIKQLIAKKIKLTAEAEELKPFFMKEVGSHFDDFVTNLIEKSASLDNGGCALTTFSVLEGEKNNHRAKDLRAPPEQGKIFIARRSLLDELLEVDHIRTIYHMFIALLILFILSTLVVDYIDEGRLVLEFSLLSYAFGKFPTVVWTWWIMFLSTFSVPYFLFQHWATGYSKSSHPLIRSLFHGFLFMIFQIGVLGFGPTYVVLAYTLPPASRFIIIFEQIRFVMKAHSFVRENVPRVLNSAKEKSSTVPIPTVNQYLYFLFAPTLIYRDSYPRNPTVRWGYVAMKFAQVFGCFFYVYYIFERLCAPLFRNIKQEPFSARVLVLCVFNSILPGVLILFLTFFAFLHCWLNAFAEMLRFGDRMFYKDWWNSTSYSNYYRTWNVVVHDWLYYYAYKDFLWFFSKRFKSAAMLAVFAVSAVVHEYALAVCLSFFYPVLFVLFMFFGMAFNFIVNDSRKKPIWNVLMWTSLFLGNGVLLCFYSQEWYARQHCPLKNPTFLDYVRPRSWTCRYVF
inactive: [1] 0.259 | [2] -0.044 | [3] 0.038 | [4] -0.03 | Nexturastat A 0.002 | vemurafenib -0.036 | [5] -0.015 | [6] -0.137 | givinostat 0.152 | barasertib 0.001

SLC39A11 (UniProt Q8N1S5)
inactive: [1] 0.046 | [2] 0.372 | [3] -0.057 | [4] 0.045 | vemurafenib 0.055 | [5] -0.026 | [6] -0.009 | givinostat 0.074 | barasertib -0.002

TENT5C (UniProt Q5VWP2)
inactive: [1] -0.011 | [2] 0.037 | [3] -0.019 | [4] 0.088 | vemurafenib 0.097 | [5] 0.005 | [6] -0.137 | givinostat 0.014 | barasertib 0.01

STIM1 (UniProt Q13586)
Sequence of UniProt Q13586 (Q13586 whole entry, looked up): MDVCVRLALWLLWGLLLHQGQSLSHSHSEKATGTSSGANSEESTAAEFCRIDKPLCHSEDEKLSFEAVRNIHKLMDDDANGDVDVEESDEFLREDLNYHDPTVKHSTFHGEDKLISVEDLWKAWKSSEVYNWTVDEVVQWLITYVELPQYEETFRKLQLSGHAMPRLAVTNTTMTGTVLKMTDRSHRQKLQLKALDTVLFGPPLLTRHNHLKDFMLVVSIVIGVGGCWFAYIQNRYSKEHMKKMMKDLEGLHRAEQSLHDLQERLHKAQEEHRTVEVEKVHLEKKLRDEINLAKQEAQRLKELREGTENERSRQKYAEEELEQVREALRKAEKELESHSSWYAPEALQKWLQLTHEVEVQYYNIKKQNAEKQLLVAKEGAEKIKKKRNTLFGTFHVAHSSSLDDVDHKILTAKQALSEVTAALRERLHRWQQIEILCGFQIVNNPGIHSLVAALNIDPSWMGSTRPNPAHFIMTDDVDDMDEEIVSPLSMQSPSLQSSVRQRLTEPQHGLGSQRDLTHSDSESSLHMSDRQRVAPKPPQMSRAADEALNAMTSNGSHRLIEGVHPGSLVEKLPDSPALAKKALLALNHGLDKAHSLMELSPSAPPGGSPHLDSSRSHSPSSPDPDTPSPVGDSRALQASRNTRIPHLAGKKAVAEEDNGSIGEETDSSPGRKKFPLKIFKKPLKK
inactive: [1] 0.014 | [2] 0.003 | [3] 0.028 | [4] 0.045 | Nexturastat A -0.066 | vemurafenib -0.006 | [5] 0.034 | [6] -0.015 | givinostat 0.009 | barasertib 0.008
